# Reference: PubChem BioAssay (NCI)
# Compounds without any hit were thinned out: in the full panel of roughly 83,000, 20% have a hit.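 The test compound was applied at a single concentration to cells in 96-well plates for 48 hours, and percent growth was recorded.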 Values without a mark were called inactive. The source made the active and inactive calls. The calls were made as follows: active = growth percent below 10; inactive = the rest.
# Experiments:
# Assay in all cases: NCI-60 one-dose screen, 48 h (100 = growth as untreated, 0 = no growth, -100 = all killed)
# Details in all cases: 10 µM unless noted
# [1] = tested on: NCI-H23 lung
# [2] = tested on: NCI-H226 lung
# [3] = tested on: NCI-H322M lung
# [4] = tested on: HOP-62 NSCLC
# [5] = tested on: NCI-H460 lung
# [6] = tested on: HOP-92 NSCLC
# [7] = tested on: NCI-H522 lung
# [8] = tested on: A549/ATCC NSCLC
# [9] = tested on: 786-0 renal
# [10] = tested on: COLO 205 colon
# [11] = tested on: DU-145 prostate
# [12] = tested on: K-562 leukemia
# [13] = tested on: MALME-3M melanoma
# [14] = tested on: MDA-MB-231 breast
# [15] = tested on: RXF 393 renal
# [16] = tested on: SF-268 CNS
# [17] = tested on: SF-295 CNS
# [18] = tested on: SF-539 CNS
# [19] = tested on: UACC-257 melanoma
# [20] = tested on: M14 melanoma
SMILES,growth [1],growth [2],growth [3],growth [4],growth [5],growth [6],growth [7],growth [8],growth [9],growth [10],growth [11],growth [12],growth [13],growth [14],growth [15],growth [16],growth [17],growth [18],growth [19],growth [20]
C[C@@H](NC(=O)[C@@H](CC(=O)N1CCC(N2CCCCC2)CC1)N1C(=O)[C@@H](N2C(=O)OC[C@@H]2c2ccccc2)[C@H]1/C=C/c1cccc(Cl)c1)c1ccccc1,87.8%,89.8%,82.1%,87.6%,13.3%,58.3%,64.2%,63.9%,65%,-54.6% (active),88.1%,-8.32% (active),-33.7% (active),33.2%,60.5%,67.9%,82%,75.7%,57.2%,-46.6% (active)
Cc1cnc([C@]23CC[C@@H](C)[C@H](C)[C@H]2C2=CC[C@@H]4[C@@]5(C)Cc6c([nH]c7ccccc67)C(C)(C)[C@@H]5CC[C@@]4(C)[C@]2(C)CC3)o1,27.8% [100 µM],59.2% [100 µM],37% [100 µM],43.8% [100 µM],16.7% [100 µM],30.5% [100 µM],79.5% [100 µM],28.8% [100 µM],27% [100 µM],43% [100 µM],69.9% [100 µM],38.3% [100 µM],59.1% [100 µM],38.3% [100 µM],101% [100 µM],36.1% [100 µM],31.7% [100 µM],6.53% [100 µM] (active),61.5% [100 µM],28.4% [100 µM]
CC(C)C1=NOC(=O)C1=Cc1cn(-c2ccco2)nc1-c1ccccc1,96.6%,102%,102%,79.1%,93.8%,94.1%,84.8%,99.2%,89.1%,103%,94.6%,62.1%,104%,92%,80.6%,90.5%,99.2%,99.9%,106%,85.6%
Nc1nc(Cl)c2ncn(Cc3cc4c(cc3I)OCO4)c2n1,75.2%,85.8%,65.4%,36.1%,18%,82.4%,14.7%,45.6%,44.4%,21.1%,52.8%,15.9%,63.7%,40.9%,66.3%,62.1%,42.5%,46.5%,81.4%,76%
C=C(C)[C@@H]1CC[C@]2(C)[C@H](CC[C@@H]3[C@@H]([C@@](C)(O)CCC=C(C)C)CC[C@]32C)[C@@]1(C)CCC(=O)N1CCN(C)CC1,-72% [100 µM] (active),-72% [100 µM] (active),-97.5% [100 µM] (active),-93% [100 µM] (active),-82.2% [100 µM] (active),-89.9% [100 µM] (active),-81.1% [100 µM] (active),0.566% [100 µM] (active),-92.7% [100 µM] (active),-80.8% [100 µM] (active),-80% [100 µM] (active),1.77% [100 µM] (active),-89.6% [100 µM] (active),-95.8% [100 µM] (active),-93.7% [100 µM] (active),-79.4% [100 µM] (active),-88.7% [100 µM] (active),-94% [100 µM] (active),-59.9% [100 µM] (active),-70.5% [100 µM] (active)
COc1ccc(/C=C/C(=C/c2c(O)[nH]c3cc(Br)ccc23)N=O)cc1,111%,103%,113%,111%,108%,116%,105%,104%,112%,126%,114%,89.1%,95.4%,101%,130%,107%,107%,99.4%,114%,115%
CSc1nc(=S)c2nc(SC)n(-c3ccccc3)c2[nH]1,103%,90.8%,96.8%,85.5%,95.5%,77.6%,70.1%,97.8%,101%,101%,108%,98.5%,109%,105%,108%,96.4%,105%,103%,96.3%,102%
CNc1cc(C(=O)O)nc(NC)n1,100%,98.8%,95.7%,103%,99.2%,87.1%,97.1%,101%,105%,105%,103%,101%,95.6%,93.1%,96%,100%,100%,94.6%,94.4%,92.7%
